{
  "source": "paper PMC11006913",
  "assay_in_all_cases": "PBM; 200 nM protein, PBS",
  "details_in_all_cases": "dsDNA, one strand shown",
  "key": {"[1]": {"molecular_target": "NKX2-5 (Homo sapiens, UniProt P52952 125-210, R139K)", "sequence (P52952 125-210 R139K)": "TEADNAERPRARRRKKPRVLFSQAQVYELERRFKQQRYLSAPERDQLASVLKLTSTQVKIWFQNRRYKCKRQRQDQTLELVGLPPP"}, "[2]": {"molecular_target": "T1, NKX2-6 (Homo sapiens, UniProt A6NCS4 118-204, R150C)", "T1 sequence": "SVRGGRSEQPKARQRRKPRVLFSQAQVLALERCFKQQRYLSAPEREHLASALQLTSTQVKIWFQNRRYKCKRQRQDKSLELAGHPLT"}, "[3]": {"molecular_target": "NKX3-2 (Homo sapiens, UniProt P78367 192-278, P234S)", "sequence (P78367 192-278 P234S)": "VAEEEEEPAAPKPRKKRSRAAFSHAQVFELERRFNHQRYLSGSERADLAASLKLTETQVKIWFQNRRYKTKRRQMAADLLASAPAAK"}, "[4]": {"molecular_target": "NKX2-5 (Homo sapiens, UniProt P52952 125-210)", "sequence (P52952 125-210)": "as the sequence (P52952 125-210 R139K) above, with K15R counted along it"}, "[5]": {"molecular_target": "NKX3-2 (Homo sapiens, UniProt P78367 192-278)", "sequence (P78367 192-278)": "as the sequence (P78367 192-278 P234S) above, with S43P counted along it"}, "[6]": {"molecular_target": "T2, NKX2-6 (Homo sapiens, UniProt A6NCS4 118-204)", "T2 sequence": "T1 sequence with C33R"}, "[7]": {"molecular_target": "T3, NKX2-6 (Homo sapiens, UniProt A6NCS4 118-204, F151L)", "T3 sequence": "T1 sequence with C33R, F34L"}, "[8]": {"molecular_target": "MSX2 (Homo sapiens, UniProt P35548 130-214, R199I)", "sequence (P35548 130-214 R199I)": "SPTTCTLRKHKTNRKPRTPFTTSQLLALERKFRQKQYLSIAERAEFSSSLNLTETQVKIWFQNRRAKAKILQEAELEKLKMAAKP"}, "[9]": {"molecular_target": "MSX2 (Homo sapiens, UniProt P35548 130-214)", "sequence (P35548 130-214)": "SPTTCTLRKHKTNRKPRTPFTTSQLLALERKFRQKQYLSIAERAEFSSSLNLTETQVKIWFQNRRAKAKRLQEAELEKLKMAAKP"}, "[10]": {"molecular_target": "MSX2 (Homo sapiens, UniProt P35548 130-214, F161Y)", "sequence (P35548 130-214 F161Y)": "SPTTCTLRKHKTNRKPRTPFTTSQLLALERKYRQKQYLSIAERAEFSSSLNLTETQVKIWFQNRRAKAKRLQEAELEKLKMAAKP"}},
  "note": "Changes are numbered by the printed parent chain.",
  "data": [
    {"sequence": "GAAGTGGA", "values": [
      {"measurement": "binding signal", "setting": "[1]", "result": "11.7 upbm affinity estimate (log intensity, higher = more binding, comparable within an allelic series)"},
      {"measurement": "binding signal", "setting": "[2]", "result": "11.3 upbm affinity estimate (log intensity, higher = more binding, comparable within an allelic series)"},
      {"measurement": "binding signal", "setting": "[3]", "result": "12.5 upbm affinity estimate (log intensity, higher = more binding, comparable within an allelic series)"},
      {"measurement": "binding signal", "setting": "[4]", "result": "11.8 upbm affinity estimate (log intensity, higher = more binding, comparable within an allelic series)"},
      {"measurement": "binding signal", "setting": "[5]", "result": "12.6 upbm affinity estimate (log intensity, higher = more binding, comparable within an allelic series)"}
    ]},
    {"sequence": "CTGGCCGA", "values": [
      {"measurement": "binding signal", "setting": "[1]", "result": "8.94 upbm affinity estimate (log intensity, higher = more binding, comparable within an allelic series)"},
      {"measurement": "binding signal", "setting": "[2]", "result": "9.45 upbm affinity estimate (log intensity, higher = more binding, comparable within an allelic series)"},
      {"measurement": "binding signal", "setting": "[4]", "result": "8.74 upbm affinity estimate (log intensity, higher = more binding, comparable within an allelic series)"}
    ]},
    {"sequence": "TAAGTGCA", "values": [
      {"measurement": "binding signal", "setting": "[1]", "result": "12.6 upbm affinity estimate (log intensity, higher = more binding, comparable within an allelic series)"},
      {"measurement": "binding signal", "setting": "[2]", "result": "11.9 upbm affinity estimate (log intensity, higher = more binding, comparable within an allelic series)"},
      {"measurement": "binding signal", "setting": "[6]", "result": "13.5 upbm affinity estimate (log intensity, higher = more binding, comparable within an allelic series)"},
      {"measurement": "binding signal", "setting": "[7]", "result": "10.9 upbm affinity estimate (log intensity, higher = more binding, comparable within an allelic series)"},
      {"measurement": "binding signal", "setting": "[3]", "result": "12.8 upbm affinity estimate (log intensity, higher = more binding, comparable within an allelic series)"},
      {"measurement": "binding signal", "setting": "[4]", "result": "12.4 upbm affinity estimate (log intensity, higher = more binding, comparable within an allelic series)"},
      {"measurement": "binding signal", "setting": "[5]", "result": "12.9 upbm affinity estimate (log intensity, higher = more binding, comparable within an allelic series)"}
    ]},
    {"sequence": "AAGTGCCT", "values": [
      {"measurement": "binding signal", "setting": "[1]", "result": "12.4 upbm affinity estimate (log intensity, higher = more binding, comparable within an allelic series)"},
      {"measurement": "binding signal", "setting": "[2]", "result": "11.7 upbm affinity estimate (log intensity, higher = more binding, comparable within an allelic series)"},
      {"measurement": "binding signal", "setting": "[7]", "result": "10.8 upbm affinity estimate (log intensity, higher = more binding, comparable within an allelic series)"},
      {"measurement": "binding signal", "setting": "[3]", "result": "12.5 upbm affinity estimate (log intensity, higher = more binding, comparable within an allelic series)"},
      {"measurement": "binding signal", "setting": "[4]", "result": "12.3 upbm affinity estimate (log intensity, higher = more binding, comparable within an allelic series)"},
      {"measurement": "binding signal", "setting": "[5]", "result": "12.6 upbm affinity estimate (log intensity, higher = more binding, comparable within an allelic series)"}
    ]},
    {"sequence": "CTAAGTGC", "values": [
      {"measurement": "binding signal", "setting": "[1]", "result": "12.8 upbm affinity estimate (log intensity, higher = more binding, comparable within an allelic series)"},
      {"measurement": "binding signal", "setting": "[2]", "result": "11.8 upbm affinity estimate (log intensity, higher = more binding, comparable within an allelic series)"},
      {"measurement": "binding signal", "setting": "[6]", "result": "13.7 upbm affinity estimate (log intensity, higher = more binding, comparable within an allelic series)"},
      {"measurement": "binding signal", "setting": "[7]", "result": "11 upbm affinity estimate (log intensity, higher = more binding, comparable within an allelic series)"},
      {"measurement": "binding signal", "setting": "[3]", "result": "13 upbm affinity estimate (log intensity, higher = more binding, comparable within an allelic series)"},
      {"measurement": "binding signal", "setting": "[4]", "result": "12.7 upbm affinity estimate (log intensity, higher = more binding, comparable within an allelic series)"},
      {"measurement": "binding signal", "setting": "[5]", "result": "13 upbm affinity estimate (log intensity, higher = more binding, comparable within an allelic series)"}
    ]},
    {"sequence": "ACTAAGTG", "values": [
      {"measurement": "binding signal", "setting": "[1]", "result": "12.3 upbm affinity estimate (log intensity, higher = more binding, comparable within an allelic series)"},
      {"measurement": "binding signal", "setting": "[2]", "result": "11.6 upbm affinity estimate (log intensity, higher = more binding, comparable within an allelic series)"},
      {"measurement": "binding signal", "setting": "[6]", "result": "13.3 upbm affinity estimate (log intensity, higher = more binding, comparable within an allelic series)"},
      {"measurement": "binding signal", "setting": "[7]", "result": "10.6 upbm affinity estimate (log intensity, higher = more binding, comparable within an allelic series)"},
      {"measurement": "binding signal", "setting": "[3]", "result": "12.9 upbm affinity estimate (log intensity, higher = more binding, comparable within an allelic series)"},
      {"measurement": "binding signal", "setting": "[4]", "result": "12.3 upbm affinity estimate (log intensity, higher = more binding, comparable within an allelic series)"},
      {"measurement": "binding signal", "setting": "[5]", "result": "12.9 upbm affinity estimate (log intensity, higher = more binding, comparable within an allelic series)"}
    ]},
    {"sequence": "CCAGCAGC", "values": [
      {"measurement": "binding signal", "setting": "[1]", "result": "8.8 upbm affinity estimate (log intensity, higher = more binding, comparable within an allelic series)"},
      {"measurement": "binding signal", "setting": "[6]", "result": "9.28 upbm affinity estimate (log intensity, higher = more binding, comparable within an allelic series)"},
      {"measurement": "binding signal", "setting": "[7]", "result": "9.29 upbm affinity estimate (log intensity, higher = more binding, comparable within an allelic series)"},
      {"measurement": "binding signal", "setting": "[4]", "result": "8.73 upbm affinity estimate (log intensity, higher = more binding, comparable within an allelic series)"}
    ]},
    {"sequence": "CGACTGGC", "values": [
      {"measurement": "binding signal", "setting": "[1]", "result": "8.66 upbm affinity estimate (log intensity, higher = more binding, comparable within an allelic series)"},
      {"measurement": "binding signal", "setting": "[2]", "result": "9.39 upbm affinity estimate (log intensity, higher = more binding, comparable within an allelic series)"},
      {"measurement": "binding signal", "setting": "[4]", "result": "8.72 upbm affinity estimate (log intensity, higher = more binding, comparable within an allelic series)"}
    ]},
    {"sequence": "CACTTACC", "values": [
      {"measurement": "binding signal", "setting": "[1]", "result": "12.4 upbm affinity estimate (log intensity, higher = more binding, comparable within an allelic series)"},
      {"measurement": "binding signal", "setting": "[2]", "result": "11.6 upbm affinity estimate (log intensity, higher = more binding, comparable within an allelic series)"},
      {"measurement": "binding signal", "setting": "[6]", "result": "13.4 upbm affinity estimate (log intensity, higher = more binding, comparable within an allelic series)"},
      {"measurement": "binding signal", "setting": "[7]", "result": "10.7 upbm affinity estimate (log intensity, higher = more binding, comparable within an allelic series)"},
      {"measurement": "binding signal", "setting": "[3]", "result": "12.7 upbm affinity estimate (log intensity, higher = more binding, comparable within an allelic series)"},
      {"measurement": "binding signal", "setting": "[4]", "result": "12.3 upbm affinity estimate (log intensity, higher = more binding, comparable within an allelic series)"},
      {"measurement": "binding signal", "setting": "[5]", "result": "12.8 upbm affinity estimate (log intensity, higher = more binding, comparable within an allelic series)"}
    ]},
    {"sequence": "AGCCCAGG", "values": [
      {"measurement": "binding signal", "setting": "[1]", "result": "8.68 upbm affinity estimate (log intensity, higher = more binding, comparable within an allelic series)"},
      {"measurement": "binding signal", "setting": "[8]", "result": "9.6 upbm affinity estimate (log intensity, higher = more binding, comparable within an allelic series)"},
      {"measurement": "binding signal", "setting": "[9]", "result": "9.67 upbm affinity estimate (log intensity, higher = more binding, comparable within an allelic series)"},
      {"measurement": "binding signal", "setting": "[10]", "result": "9.66 upbm affinity estimate (log intensity, higher = more binding, comparable within an allelic series)"},
      {"measurement": "binding signal", "setting": "[3]", "result": "10.1 upbm affinity estimate (log intensity, higher = more binding, comparable within an allelic series)"},
      {"measurement": "binding signal", "setting": "[4]", "result": "8.63 upbm affinity estimate (log intensity, higher = more binding, comparable within an allelic series)"},
      {"measurement": "binding signal", "setting": "[5]", "result": "10.1 upbm affinity estimate (log intensity, higher = more binding, comparable within an allelic series)"}
    ]},
    {"sequence": "ACAATTAC", "values": [
      {"measurement": "binding signal", "setting": "[1]", "result": "10.9 upbm affinity estimate (log intensity, higher = more binding, comparable within an allelic series)"},
      {"measurement": "binding signal", "setting": "[8]", "result": "12.3 upbm affinity estimate (log intensity, higher = more binding, comparable within an allelic series)"},
      {"measurement": "binding signal", "setting": "[9]", "result": "13.5 upbm affinity estimate (log intensity, higher = more binding, comparable within an allelic series)"},
      {"measurement": "binding signal", "setting": "[10]", "result": "13.2 upbm affinity estimate (log intensity, higher = more binding, comparable within an allelic series)"},
      {"measurement": "binding signal", "setting": "[4]", "result": "11 upbm affinity estimate (log intensity, higher = more binding, comparable within an allelic series)"}
    ]},
    {"sequence": "GCACTTAC", "values": [
      {"measurement": "binding signal", "setting": "[1]", "result": "12.3 upbm affinity estimate (log intensity, higher = more binding, comparable within an allelic series)"},
      {"measurement": "binding signal", "setting": "[2]", "result": "11.6 upbm affinity estimate (log intensity, higher = more binding, comparable within an allelic series)"},
      {"measurement": "binding signal", "setting": "[6]", "result": "13.3 upbm affinity estimate (log intensity, higher = more binding, comparable within an allelic series)"},
      {"measurement": "binding signal", "setting": "[7]", "result": "10.6 upbm affinity estimate (log intensity, higher = more binding, comparable within an allelic series)"},
      {"measurement": "binding signal", "setting": "[3]", "result": "12.7 upbm affinity estimate (log intensity, higher = more binding, comparable within an allelic series)"},
      {"measurement": "binding signal", "setting": "[5]", "result": "12.8 upbm affinity estimate (log intensity, higher = more binding, comparable within an allelic series)"}
    ]}
  ]
}
